Measured values reported in PubChem BioAssay (NCATS).
Records with an inconclusive call do not appear. A call without a number means that no potency is given here. A number with no mark means an inactive call. Active and inactive are the calls of the source. Calls follow the shape of the dose curve; as a rule, active = well fitted inhibition curve with a large enough effect; inconclusive = small, poorly fitted or top-dose-only effect; inactive = flat fitted curve, though single readings scatter.

These molecules were tested against Aldehyde dehydrogenase, mitochondrial (Homo sapiens) (UniProt P05091) (assay: qHTS for Inhibitors of the Aldehyde Dehydrogenase Family (ALDH2) Primary screen (AID 2061308; also: nearly all actives have a fitted effect of over 55% in size)). Conditions: ALDH2 enzyme inhibition qHTS, 1536-well; series mostly up to 56 µM.

Compound	Potency	activity change, negative = inhibition
CC1=C[C@H]2[C@@H](CC1=O)[C@H](C)C[C@H](O)[C@H]2C(C)C	inactive	–
COc1cc(C2c3cc(O)c(OC)cc3CC(CO)C2CO)ccc1O (stereo not given)	inactive	–
C/C1=C\CC[C@H](C)CCO[C@@H]2O[C@H](CO[C@@H]3OC[C@](O)(COC1=O)[C@H]3O)[C@@H](O)[C@H](O)[C@H]2O	inactive	–
CC(=O)O[C@@H]1[C@H](OC(C)=O)C[C@@]2(C)C(CC[C@@H](C)[C@]23Cc2c(O)cc4c(c2O3)CN([C@@H](CCC(=O)O)C(=O)O)C4=O)C1(C)C (stereo not given in full)	inactive	–
COc1cc(/C=C/C(=O)OC2CC3CCC2(C)C3(C)C)ccc1O (stereo not given)	inactive	–
CC1=CC(=O)CC(C)(C)C1/C=C/C(C)OC1OC(COC2OCC(O)C(O)C2O)C(O)C(O)C1O (stereo not given)	inactive	–
CC1(C)CC[C@]2(C(=O)O[C@@H]3O[C@H](CO[C@@H]4O[C@H](CO)[C@@H](O)[C@H](O)[C@H]4O[C@@H]4O[C@H](CO)[C@H](O)[C@H](O)[C@H]4O)[C@@H](O)[C@H](O[C@@H]4O[C@H](CO)[C@@H](O)[C@H](O)[C@H]4O)[C@H]3O)CC[C@]3(C)C(=CCC4[C@@]5(C)CC[C@H](O[C@@H]6OC[C@@H](O)[C@H](O)[C@H]6O)[C@@](C)(C(=O)O)C5CC[C@]43C)[C@@H]2C1 (stereo not given in full)	–	6.97% [at 11.2 µM]
COc1cc2c(cc1O)CC[C@H]1[C@@H]2CC[C@]2(C)[C@H](O)CC[C@@H]12	inactive	–
CC1(C)CC[C@]2(C(=O)O[C@@H]3O[C@H](CO)[C@@H](O)[C@H](O)[C@H]3O)CC[C@]3(C)C(=CCC4[C@@]5(C)CC[C@H](O[C@@H]6O[C@H](C(=O)O)[C@@H](O)[C@H](O[C@@H]7O[C@H](CO)[C@H](O)[C@H](O)[C@H]7O)[C@H]6O)C(C)(C)C5CC[C@]43C)C2C1 (stereo not given in full)	inactive	–
C/C1=C\C[C@]2(C)C(=O)C(O)=C([C@H](C)CO)[C@H]2C/C=C(\C)[C@@H](O)CC/C(C)=C/CC1	inactive	–
COC(=O)C1=CO[C@@H](O[C@@H]2O[C@H](CO)[C@@H](O)[C@H](O)[C@H]2O)[C@H]2[C@@H]1C=C[C@]21C=C([C@H](C)OC(=O)/C=C/c2ccc(O)cc2)C(=O)O1	inactive	–
CC[C@@H](C)[C@H]1C(=O)O[C@H](C(C)C)C(=O)N(C)[C@@H](C(C)C)C(=O)O[C@H](C(C)C)C(=O)N(C)[C@@H](C(C)C)C(=O)O[C@H](CC(C)C)C(=O)N1C	inactive	–
C=C1C(=O)O[C@@H]2[C@H]1[C@H](O)C[C@]1(C)[C@@H](O)CC=C(C)[C@@H]21	inactive	–
C=C(C(=O)OC)C1C(O)CC2(C)C(=O)CCC(O)(CO)C2C1O (stereo not given)	inactive	–
COc1ccc(C(=O)CC(=O)O)c2c1C=CC(C)(C)O2	inactive	–
C[C@]1(O)CC[C@@H]2C(C(=O)O)=CO[C@@H](O[C@@H]3O[C@H](CO)[C@@H](O)[C@H](O)[C@H]3O)[C@@H]21	inactive	–
CC1=CC(=O)CC(C)(C)C1CCC(C)O[C@@H]1O[C@H](CO)[C@@H](O)[C@H](O)[C@H]1O (stereo not given in full)	inactive	–
CC1(C)CC[C@]2(C(=O)O[C@@H]3O[C@H](CO)[C@@H](O)[C@H](O)[C@H]3O)CC[C@]3(C)C(=CCC4[C@@]5(C)CC[C@H](OC6OC(C(=O)O)C(OC7OC(CO)C(O)C(O)C7O)C(O)C6O)C(C)(C)C5CC[C@]43C)C2C1 (stereo not given in full)	inactive	–
C=C(CC/C=C(\C)C(=O)O)C1(O)CC=C(C)CC1 (stereo not given)	inactive	–
CC1(C)CC[C@]23CO[C@@]4(CCC5[C@@]6(C)CC[C@H](O[C@@H]7OC[C@H](O[C@@H]8O[C@H](CO)[C@@H](O)[C@H](O)[C@H]8O[C@@H]8OC[C@@H](O)[C@H](O)[C@H]8O)[C@H](O)[C@H]7O)[C@@](C)(CO)C6CC[C@@]5(C)[C@]4(C)CC2=O)[C@@H]3C1 (stereo not given in full)	inactive	–

Compound	Potency	activity change, negative = inhibition
CC1(O)CCCC2(C)C1CCC13CC(CO)C(CCC12)C3 (stereo not given)	inactive	–
O=C1NC(Cc2ccccc2)C(=O)N2CCCC12 (stereo not given)	inactive	–
CC1(c2nc3c(C(N)=O)cccc3[nH]2)CCCN1 (stereo not given)	inactive	–
CC1(C)CC2C(O)C3=C(CC(C)(O)C2C1)C(=O)OC3O (stereo not given)	inactive	–
CC12CCC(C(OC3OC(COC4OCC(O)(CO)C4O)C(O)C(O)C3O)C1)C(C)(C)O2 (stereo not given)	inactive	–
CC1=C(CCC(C)CC(=O)O)[C@@]2(C)CCCC(C)(C)C2CC1=O (stereo not given in full)	inactive	–
CCCC1=CC2=C(CO1)C(=O)C(C)(OC(=O)c1c(C)cc(OC)cc1O)C(O)C2 (stereo not given)	inactive	–
CC(=O)O[C@@H](CO[C@@H]1O[C@H](CO)[C@H](O)[C@H](O)[C@H]1O)[C@]1(C)C=C2CC[C@@H]3C(C)(C)[C@@H](O)CC[C@@]3(C)[C@@H]2CC1	inactive	–
O=C(OCC12OC1C=CC(OC(=O)c1ccccc1)C2O)c1ccccc1 (stereo not given)	inactive	–
C=C1C(=O)O[C@@H]2[C@H]1CCC(C)=C1CCC(=O)O[C@]12C	inactive	–
CC(=O)c1cc2c(cc1O)OC(C)(C)C=C2	inactive	–
C=C(CCO)C(=O)OCC1OCC(OC(=O)C(=C)CCO[C@@H]2O[C@H](CO)[C@@H](O)[C@H](O)[C@H]2O)C(O)C1O (stereo not given in full)	inactive	–
COC(=O)CC[C@@H](C)[C@H]1CC[C@H]2[C@@H]3CC(=O)[C@H]4C[C@H](OC(C)=O)CC[C@]4(C)[C@H]3CC[C@]12C	inactive	–
C=CC[C@]12C[C@@H](OC)C(=O)C(OC)=C1O[C@@H](c1cc(OC)c3c(c1)OCO3)[C@@H]2C	inactive	–
CC(C)=CCC[C@](C)(O[C@@H]1O[C@H](CO[C@@H]2OC[C@@H](O)[C@H](O)[C@H]2O)[C@@H](O)[C@H](O)[C@H]1O)[C@H]1CC[C@]2(C)[C@@H]1[C@H](O)C[C@@H]1[C@@]3(C)CC[C@H](O[C@@H]4O[C@H](CO)[C@@H](O)[C@H](O)[C@H]4O)C(C)(C)[C@@H]3CC[C@]12C	inactive	–
C=C1CCC2[C@](C)(CCC[C@]2(C)C(=O)O)[C@H]1CC/C(C)=C/C(=O)OC (stereo not given in full)	inactive	–
C=C1C(=O)OC2C1C(O)CC1(C)C(O)CCC(C=O)C21 (stereo not given)	inactive	–
CC1C(=O)CC2C3CCC(C(=O)O)C12CC3(C)CO (stereo not given)	inactive	–
C=C1C(=O)O[C@@H]2CC(C)=C([C@@H](C)CCCO)[C@@H](OC(=O)C(C)C)[C@H]12	inactive	–
O=C(OC[C@H]1O[C@H](O[C@H]2CO[C@H](CO)[C@@H](O)[C@@H]2O)[C@H](O)[C@@H](O)[C@H]1O)c1ccccc1	inactive	–
